# Test results reported in PubChem BioAssay.
# Target: Calmodulin-1 (Homo sapiens) (UniProt P0DP23)
# Assay: small molecules binding Ca-loaded calmodulin-1 – biochemical, small-molecule microarray, Cy5-labelled CALM1, plus calcium, artefact control for SMM control-protein annotation, profiling panel (AID 1112);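 also: score merges spot fluorescence with signal to noise from triplicate slides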
# Conditions: Cy5-CALM1 binding fluorescence, higher = more signal
row,SMILES,composite z-score
1,O=C1O[C@H](Cc2ccccc2)[C@@H]2[C@H]3C=CCCC=C3CN2[C@H]1Cc1ccc(O)cc1,-0.593
2,CN1C(=O)[C@@H]2[C@@H](CC(COc3ccccc3)=C3[C@@H](CCc4ccccc4)OB(O)C[C@@H]32)C1=O,0.662
3,CCOC(=O)C[C@H]1[C@H](OC(=O)Cc2ccc3c(c2)OCO3)[C@@H](NC(=O)Cc2ccc(OC)cc2)c2cc(OCCCO)ccc2N1C(=O)Cc1ccc(OC)cc1,0.0314
4,CN(C)CCCNC(=O)[C@@]1(Cc2ccccc2I)c2ccccc2C(=O)N(C2CCCCC2)[C@H]1c1ccc(CO)cc1,1.2
5,CCCCC(=C=CC[C@H](O)c1ccc(CO)o1)CCO,-0.363
6,COC(=O)[C@@]1(Cc2ccc(F)cc2)[C@H]2c3cc(C(=O)N(C)C)n(C)c3C[C@H]2CN1C(=O)c1ccccc1,0.815
7,CC1CC/C=C\[C@H]2OC34C=CCN(c5ccc(Cl)cc5)C(=O)[C@H]3N(CCCCCCO)C(=O)[C@]4(C)C2C(=O)O1 (stereo not given in full),0.864
8,O=C1C[C@]2(c3ccc([N+](=O)[O-])cc3)C(=O)N(C3CC3)c3cc(CO)ccc3[C@H]2N1C1CCCCC1,-0.931
9,CCCC[C@H]1C[C@@H]1[C@@H]1N(C(C)=O)[C@H](c2cccc(OC)c2)CC12CC2,0.878
10,Cc1ccc(S[C@]2(C(=O)NCC(F)(F)F)CC(=O)N(Cc3ccccc3C(F)(F)F)[C@@H]2c2ccc(CO)cc2)cc1,0.0313
11,Cc1ccc(S[C@]2(C(=O)NCCCN(C)C)CC(=O)N(C3Cc4ccccc4C3)[C@@H]2c2ccc(CO)cc2I)cc1,-0.358
12,N#Cc1ccc(C(O)C2C=CC3C(=O)NC(=O)C3N2Nc2ccc(Cl)cc2Cl)cc1 (stereo not given),0.635
13,O=C1O[C@@H](c2ccccc2)[C@@H](c2ccccc2)N2[C@@H](c3ccccc3OCCO)[C@]3(C(=O)Nc4ccc(C#CCCO)cc43)[C@@H](C(=O)NC[C@H](O)c3ccccc3)[C@H]12,0.953
14,COc1ccc([Si](C)(C)[C@@H]2[C@@H](CC(=O)N3Cc4ccccc4C[C@H]3CO)O[C@]3(C(=O)N(Cc4ccc(N5CCOC5=O)cc4)c4ccccc43)[C@H]2C)cc1,-0.497
15,COc1ccccc1CN1C(=O)c2ccccc2[C@](Cc2ccccc2I)(C(=O)NCC(C)C)[C@@H]1c1ccc(CO)cc1,-0.18
16,CC(C)(C)OC(=O)CC[C@@]1(C(=O)NCCN2CCOCC2)N=C(c2ccc(OCCCO)cc2)O[C@@H]1c1ccccc1CN=[N+]=[N-],-0.0256
17,CC(C)=CCCC(C)=CC(O)C1C=CC2C(=O)NC(=O)C2N1Nc1ccccn1 (stereo not given),-1.15
18,CC(C)N1C(=O)c2ccccc2[C@](C)(C(=O)NCC(F)(F)F)[C@@H]1c1ccc(CO)cc1,0.179

row,SMILES,composite z-score
1,Cc1ccc(S[C@]2(C(=O)NCc3ccccc3)CC(=O)N(Cc3ccccc3C(F)(F)F)[C@@H]2c2ccc(CO)cc2)cc1,0.272
2,Cc1ccccc1C(O)C1C=CC2C(=O)N(c3ccccc3)C(=O)C2N1Nc1ccccc1 (stereo not given),0.585
3,O=C1OCCC=C[C@H]2OC34C=CCN(c5ccc6ccccc6c5)C(=O)[C@H]3N(CCO)C(=O)[C@@H]4C12 (stereo not given in full),-0.419
4,COCCCNC(=O)[C@@H]1c2ccccc2C(=O)N(Cc2ccc(OC(F)(F)F)cc2)[C@H]1c1ccc(CO)cc1,-0.269
5,CCC(CC)C(O)C1C=CC2C(=O)N(c3ccccc3)C(=O)C2N1Nc1ccccc1F (stereo not given),0.25
6,C=C1C(=O)C=C2CN(C(=O)c3ccccc3)[C@@](Cc3ccc(OC)cc3)(C(=O)OC)[C@@H]12,0.311
7,O=C(NC1CC1)[C@@H]1c2ccccc2C(=O)N(Cc2cc(C(F)(F)F)cc(C(F)(F)F)c2)[C@H]1c1ccc(CO)cc1,-0.366
8,COC(=O)c1cccc([C@H]2OC(=CC(=O)OC(C)C)C[C@@H](c3cccc(C(=O)OC)c3)O2)c1,0.144
9,COc1cc(C(O)C2C=CC3C(=O)N(c4ccccc4)C(=O)C3N2Nc2ccccc2F)cc(OC)c1OC (stereo not given),-0.383
10,COCCOC(=O)N1C(=O)[C@@]2(c3cc(C#CCC(C(=O)OC)C(=O)OC)ccc31)[C@H](c1ccc(O)cc1)N1[C@H](c3ccccc3)[C@H](c3ccccc3)OC(=O)[C@H]1[C@@H]2C(=O)Nc1nc2ccccc2s1,-0.563
11,COc1ccc([Si](C)(C)[C@@H]2[C@@H](CC(=O)N(CCO)Cc3ccccc3)O[C@]3(C(=O)N(Cc4ccc(N5C(=O)c6cccc7cccc5c67)cc4)c4ccccc43)[C@H]2C)cc1,0.822
12,C[C@@H]1ON(c2ccc(I)cc2)[C@H](c2cccc(NC(=O)OCC3c4ccccc4-c4ccccc43)c2)[C@H]1C(=O)N1C(=O)OC[C@H]1Cc1ccccc1,-0.435
13,COCCOC(=O)N1C(=O)[C@@]2(c3cc(C#CCC(C(=O)OC)C(=O)OC)ccc31)[C@H](C(=O)Nc1nc3ccccc3s1)[C@H]1C(=O)O[C@H](c3ccccc3)[C@H](c3ccccc3)N1[C@@H]2c1ccc(O)cc1,-0.0869
14,COc1ccc(C(O)C2C=CC3C(=O)N(c4ccccc4)C(=O)C3N2Nc2ccc([N+](=O)[O-])cc2)c2ccccc12 (stereo not given),0.554
15,COc1ccc(C(=O)Nc2ccc3c(c2)[C@@]2(O[C@H](CCO)[C@@H]([Si](C)(C)c4ccc(OC)cc4)[C@@H]2C)C(=O)N3Cc2ccccc2)cc1,0.238
16,[N-]=[N+]=Nc1ccccc1[C@@H]1OC(c2ccc(OCCCO)cc2)=N[C@]1(CCS(=O)(=O)c1ccccc1)C(=O)NCC(O)CO (stereo not given in full),-0.271
17,COC(=O)[C@@]1(Cc2ccccc2)[C@H]2c3cc(C(=O)N(C)C)n(Cc4ccc(S(C)(=O)=O)cc4)c3C[C@H]2CN1C(=O)c1ccccc1,1.11
